This note sets out measurements from PubChem BioAssay AID1825 (The Scripps Research Institute Molecular Screening Center, 2009).

Out of some 290,000 compounds screened, about 2,300 (0.79%) were called active. Rule as the data show it: active = inhibition above about 22%; inactive = the rest. The full list was thinned out, with actives kept by preference.

This assay is described as follows: cytotoxicity in IEC-6 intestinal epithelial cells, primary screen, cytotoxicity control for KLF5 inhibitor project, cell-based, luminescence (AID 1825).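 Also: 0% = plate median of test compound wells and 100% = cytotoxic reference compound wells.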 To be noted: IEC-6 cytotoxicity, luminescence viability; at 5 µM; hits give high values.
In general, inhibition refers to the change of the read-out against control, counted positive when it falls. On to `Cc1nnc(NC(=O)Nc2ccc(Cl)c(Cl)c2)s1`, for which the inhibition was 4.3% (inactive).

In the case of `CSc1nnc2ccc(-c3ccc(C)cc3)nn12`, the inhibition is 23.2% (active).

As for `COc1ccccc1NC(=O)C1=C(C)NC(=O)NC1c1ccc(C)s1` (centres undefined), the inhibition was -4.5% (inactive).

As to `COc1ccc(C2=NOC(C(=O)NCc3ccco3)C2)cc1OC` (centres undefined), the inhibition is 43.3% (active).

Turning to `O=C(N/N=C/c1c[nH]c2ccccc12)c1cc2ccccc2o1`, the inhibition was 12.6% (inactive).

Regarding `CCC(=O)Nc1ccc(C(=O)NNC(=O)c2ccc(Cl)cc2)cc1`, the inhibition is 2.4% (inactive).

In the case of `O=C(COC(=O)c1cccs1)Nc1ccccc1Cl`, the inhibition was -3.8% (inactive).

`Cc1nc2nc(C)c(NS(=O)(=O)c3ccc(C(C)(C)C)cc3)c(=O)n2[nH]1`: the inhibition is 1.1% (inactive).

For the compound `Cc1ccc(-n2ncc3c2CC(C)(C)CC3NC(=O)Cc2c(C)noc2C)cc1` (centres undefined), the inhibition is 4% (inactive).

In the case of `COc1ccccc1/C=C/C(=O)NC1CC2CCC1C2` (centres undefined), the inhibition was 4.4% (inactive).

For the compound `COc1ccc(Oc2c(Cl)cnn(-c3ccccc3)c2=O)cc1`, the inhibition was 1.3% (inactive).

Regarding `COc1cc2c(cc1OC)CN(C(=O)c1ccc(S(=O)(=O)N3CCCCCC3)cc1)CC2`, the inhibition is 0.2% (inactive).

`CCOC(=O)CNc1nc(Cl)nc(Nc2ccc(OC)cc2OC)n1`: the inhibition is 6.5% (inactive).

Take `O=S(=O)(NC1CCCC1)c1ccc(-n2cnnn2)cc1`: the inhibition is -0.4% (inactive).

Turning to `O=C(N=C1SC2CS(=O)(=O)CC2N1c1cc(Cl)ccc1Cl)C1CC1` (centres undefined), the inhibition is -6.4% (inactive).

On to `O=[N+]([O-])c1ccccc1S(=O)(=O)Nc1cccc2cccnc12`, for which the inhibition was 55.6% (active).

On to `CN(C)c1ccc(/C=N\S(=O)(=O)c2ccccc2)cc1`, for which the inhibition is -2.3% (inactive).

With `O=C1C(Cc2ccc(O)cc2)NC(=S)N1Cc1ccccc1` (centres undefined), the inhibition was -3.3% (inactive).

Consider `COc1ccccc1-c1nnc(SCC(=O)Nc2ccccc2)o1`, for which the inhibition is -0.6% (inactive).

Turning to `CCCC(=O)Nc1nc2ccc(NC(=O)c3cccnc3)cc2s1`, the inhibition is 30.2% (active).

As for `COc1ccc(NC(=O)c2cc(-c3ccc(C)cc3)on2)cc1`, the inhibition is 2.3% (inactive).

Regarding `CCCOn1c(-n2nc(C)cc2C)nc2ccccc2c1=O`, the inhibition was 54.7% (active).

In the case of `NC(=O)c1oc2ccccc2c1NC(=O)Cc1ccccc1`, the inhibition is -3.9% (inactive).

For the compound `CN1C(=O)c2ccc(C(=O)Nc3ccc(Br)cn3)cc2C1=O`, the inhibition is 5.5% (inactive).

As to `Fc1ccc(-n2c(Cc3ccccc3)nnc2SCc2nc(-c3ccc(Cl)cc3)no2)cc1`, the inhibition is -0.4% (inactive).

For the compound `Cc1onc(C(=O)NCc2ccc(F)cc2)c1[N+](=O)[O-]`, the inhibition was -2.3% (inactive).

As to `Cc1cc(C)c(S(=O)(=O)c2cc(F)ccc2C)c(=O)[nH]1`, the inhibition is -1.4% (inactive).

Take `COc1ccc(CCNc2nc(-c3cccc(NC(C)=O)c3)cs2)cc1OC`: the inhibition is 2.3% (inactive).

As for `S=C(c1ccc(-c2ccccc2)o1)N1CCCCC1`, the inhibition was 1.6% (inactive).

Turning to `COc1ccc(Nc2cc(=O)oc3ccccc23)cc1`, the inhibition is 46.4% (active).

Take `CCN1/C(=C\c2ccc3ccccc3[n+]2CC)Sc2cc(C)ccc21`: the inhibition was 54.6% (active).

Regarding `Cc1ccc(-c2csc(NNC(=O)c3ccccc3)n2)cc1`, the inhibition was -1.4% (inactive).

In the case of `CCc1nn(CCCC(=O)Nc2ccc(C)cc2C)c(=O)c2cc3occc3n12`, the inhibition was -4.9% (inactive).

Take `COc1ccccc1/C=N\Nc1cc(C)nc(-n2nc(C)cc2C)n1`: the inhibition is -10.1% (inactive).

`CCCOc1ccccc1C1CC(=O)Nc2cc3c(cc21)OCO3` (centres undefined): the inhibition is 77.5% (active).

Turning to `CC(=O)NC1=NN(C(C)=O)C(C)(CCS(=O)(=O)c2ccc(Cl)c(Cl)c2)S1` (centres undefined), the inhibition is -1% (inactive).

For the compound `Cc1ccc(S(=O)(=O)CC(=O)Nc2nnc(C)s2)cc1`, the inhibition is -1.2% (inactive).

Regarding `CCOc1ccc(NC(=O)CCC(=O)NNC(=O)NC2CCCCC2)cc1`, the inhibition was -7.2% (inactive).

`CCOc1ccccc1NC(=O)Cc1cccs1`: the inhibition is -0.9% (inactive).

In the case of `CCOc1ncccc1C(=O)NCCc1ccc(OC)cc1`, the inhibition is 22% (active).

For the compound `NC(=O)CSc1nnc(NC(=O)c2ccc(Br)o2)s1`, the inhibition was -5.8% (inactive).

On to `CC(C)c1ccc(/C=C2\NC(=O)NC2=O)cc1`, for which the inhibition is -2.7% (inactive).

In the case of `COc1ccc(-c2cc(C(F)(F)F)nc(SCC(=O)Nc3ccc4c(c3)OCO4)n2)cc1OC`, the inhibition is 3% (inactive).

Consider `Cc1[nH]c(C)c(S(=O)(=O)N2CCN(c3cccc(C(F)(F)F)c3)CC2)c1C(=O)N1CCCC1`, for which the inhibition is -1.3% (inactive).

Turning to `CCOc1ccc(Cn2nnc(C(=O)NCc3ccccc3)c2N)cc1`, the inhibition was 4.7% (inactive).

Turning to `CCCCN(CCCC)CCCNC(=O)CN1C(=O)COc2ccc(S(=O)(=O)N3CCC(C)CC3)cc21`, the inhibition was 7.2% (inactive).

On to `Nc1nonc1-n1nnc(C(=O)N/N=C\c2ccncc2)c1CN1CCCCC1`, for which the inhibition was -0.8% (inactive).

As for `COc1ccc(CCNC(=O)c2ccccc2OCc2ccccc2)cc1`, the inhibition is -0.9% (inactive).

For the compound `Cc1cc(C(C)(C)C)n2nc(C)c(-c3ccccc3)c2n1`, the inhibition was 0.2% (inactive).

Consider `CCC(C)(C)NC(=O)/C=C/c1cc(OC)c(OC)c(S(=O)(=O)N2CCc3ccccc32)c1`, for which the inhibition was -0.4% (inactive).

Consider `CC(=O)c1ccc(Oc2cc(C)nc(-n3nc(C)cc3C)n2)cc1`, for which the inhibition was 85.4% (active).

Consider `O=c1c2c(-c3ccccc3)ccnc2[nH]n1-c1ccccc1`, for which the inhibition was -0.7% (inactive).

Regarding `COc1ccc(Nc2nnc(C)c3ccccc23)cc1`, the inhibition is -4% (inactive).

On to `Cc1c(/C=N\NC(=O)c2cc3ccccc3o2)c2ccccc2n1C`, for which the inhibition is 43.7% (active).

Consider `COc1ccccc1CCNC(=O)c1c(C)nn(CC(C)C)c1Cl`, for which the inhibition is -4.6% (inactive).

On to `O=C1c2ccccc2C(=O)N1c1cccc2ccccc12`, for which the inhibition was -0.4% (inactive).

Turning to `Cc1ccccc1NCC(=O)N/N=C\c1ccc([N+](=O)[O-])s1`, the inhibition is -4.9% (inactive).

On to `O=C(N/N=C\c1cc2c(cc1Cl)OCO2)c1ccc(Br)s1`, for which the inhibition was 0.3% (inactive).

Consider `NC(=O)Cn1cc(/C=N\NS(=O)(=O)c2ccccc2)c2ccccc21`, for which the inhibition was 1.4% (inactive).

Turning to `CC(C)c1cc(C(=O)O)n[nH]1`, the inhibition was 1.7% (inactive).

For the compound `O=C(Nc1ccccc1Cl)/C(Cl)=C(\Cl)S(=O)c1ccccc1` (centres undefined), the inhibition was 96.8% (active).

With `CCCC1=Nc2cc(C(=O)NCc3ccco3)ccc2Sc2ccccc21`, the inhibition is 62.9% (active).

Consider `CCOc1ccccc1NC(=S)NC(=O)CCc1ccccc1`, for which the inhibition is -2.9% (inactive).

For the compound `Cc1cccc(CNS(=O)(=O)c2ccc(-c3cnc(C4CC4)o3)cc2)c1`, the inhibition was 4.4% (inactive).
